The values that follow come from PubChem BioAssay AID720650 (Broad Institute, 2013).

Usually AC50 stands for the midpoint of the concentration-response curve, whichever way the signal moves.

Values without a mark were called inactive. Calls of active or inactive are those of the source. How the calls were made is not given here.

The experiment in a line: C difficile toxins, biochemical counterscreen, UDPG substrate absence, confirmatory dose response (AID 720650). The note with it: series mostly up to 19.5 µM. For orientation: Counterscreens check selectivity or assay interference.
Consider `COc1ccccc1OCC(=O)Nc1ccc(-c2nnc(-c3ccco3)o2)cc1`, for which the AC50 was > 39 µM.
The value for `CCOC(=O)/C(=N/Nc1ccc(Br)cc1)N1CC(C)OC(C)C1` (stereo unspecified) was 0.615 µM (active); that for `COc1cc(-c2n[nH]c(=S)n2/N=C/c2cccn2C)cc(OC)c1OC` was “inactive”; that for `O=C(NC(=S)Nc1ccc(N2CCOCC2)cc1)c1ccccc1` was “inactive”.
With `O=C(CSc1nc2ccccc2[nH]1)NC1CCCc2ccccc21` (stereo unspecified), the AC50 is > 39 µM.
As to `Cc1[nH]c(-c2ccc(F)cc2)cc1C(=O)N1CCN(c2ccccc2)CC1`, the AC50 entry is “inactive”.
Take `COc1cc(/C=N/N2C(=O)C3C4C=CC(CC4)C3C2=O)ccc1O` (stereo unspecified): the AC50 result was “inactive”.
Then `Cc1cc(C(=O)CSc2nc(N)cc(=O)[nH]2)c(C)n1CC1CCCO1` (stereo unspecified), with “inactive”.
Then `COc1ccc(NS(=O)CCCc2ccccc2)cc1` (stereo unspecified), with “inactive”; and `Cc1cc(NC(=O)CCCN2C(=O)c3cccc4cccc(c34)C2=O)no1`, with “inactive”.
In the case of `COc1cc2oc3ccc(C#Cc4ccccn4)cc3c(=O)c2cc1OC`, the AC50 result is “inactive”.
Then `O=C(C[C@@H]1CC[C@@H]2[C@H](COC[C@@H](O)CN2C(=O)c2ccccn2)O1)NC1CCC1`, with “inactive”; and `COc1ccc(NC(=O)CN(C)C(=O)c2cccc(NS(=O)(=O)c3ccc(Br)cc3)c2)cc1`, with “inactive”.
Then `NS(=O)(=O)c1cccc(NC(=O)c2ccc(NS(=O)(=O)c3cccc([N+](=O)[O-])c3)cc2)c1`, with “inactive”; and `O=C(CSc1ccc2nnc(-c3ccc(F)cc3)n2n1)N1CCOCC1`, with “inactive”.
The value for `COC(=O)C1=C[C@@H](C(=O)OC)[C@@H]2C3=C(C(=O)[C@]2(C)NC(=O)c2ccccc2)[C@H](C)n2c(=O)n(C)c(=O)n2[C@@H]3C1` was “inactive”.
